GLP1R cytotox = cytotoxicity counter-screen for GLP-1 receptor inverse agonists; 410,000 compounds, 0.13% hits; Potency, µM (top dose mostly 38.3 µM), most hits filed as inhibitors; HEK293 cAMP-luciferase reporter cells, luminescence, 24 h;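 also: loss of luciferase light is scored as toxicity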
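To flag toxic compounds, the library was rerun on cells for 24 hr at 37 deg C and 5% CO2. Viability-linked luminescence was captured 12 min after adding luciferase detection reagent.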
PTHR1 agonist = activates the human parathyroid hormone receptor PTHR1 | Q03431 | HEK293 GP2 PTHR1 cells, GloSensor cAMP luminescence, 1 h | AID 743266 | Potency, µM (titrated, usually from 115 µM), actives largely listed as activators | 410,000 compounds, 0.075% hits; also: nearly all actives have a fitted effect of over 55% in size
Target sequence (Q03431 whole entry, looked up): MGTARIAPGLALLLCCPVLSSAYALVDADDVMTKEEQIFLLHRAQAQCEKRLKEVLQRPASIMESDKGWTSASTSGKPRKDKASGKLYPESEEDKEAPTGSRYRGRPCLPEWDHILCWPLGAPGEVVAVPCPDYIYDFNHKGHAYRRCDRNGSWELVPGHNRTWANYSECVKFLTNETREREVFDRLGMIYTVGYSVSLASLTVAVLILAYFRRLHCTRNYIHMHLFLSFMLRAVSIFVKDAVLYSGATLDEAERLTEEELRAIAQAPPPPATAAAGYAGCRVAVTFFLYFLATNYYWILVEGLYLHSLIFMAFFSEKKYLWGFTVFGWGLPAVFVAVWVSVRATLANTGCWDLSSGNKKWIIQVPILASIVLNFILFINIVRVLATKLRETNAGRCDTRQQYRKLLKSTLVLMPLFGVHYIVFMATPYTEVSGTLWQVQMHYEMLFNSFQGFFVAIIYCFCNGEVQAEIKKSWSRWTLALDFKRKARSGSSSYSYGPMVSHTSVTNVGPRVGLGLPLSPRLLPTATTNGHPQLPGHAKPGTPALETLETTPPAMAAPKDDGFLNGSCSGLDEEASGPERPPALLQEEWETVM
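HEK-293-derived GP2 cells expressing PTHR1 and a GloSensor cAMP reporter, 3,000/well, plated overnight, given luciferin plus IBMX (each 0.5 mM as added) for 1 h at 37 °C, then compound for 1 h at 37 °C. Luminescence was read after 15 min at room temperature.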
GLP-1R agonist = agonists of human GLP-1 receptor; 380,000 compounds, 0.007% hits; P43220; Potency, µM (highest dose often 45.6 µM), usual class: activators; HEK293 GLP-1R CRE-luciferase, luminescence, 4-6 h; cells express a hypersensitive GLP-1R form
GLP1R inv ag = inverse agonists of human GLP-1 receptor; HEK293 GLP-1R CRE-luciferase, luminescence, 24 h; GLP-1R form is constitutively active; Potency, µM (titrated, usually from 38.3 µM), actives largely listed as inhibitors; 410,000 compounds, 1.6% hits; AID 624417; also: nearly all actives have a fitted effect of over 55% in size
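Inverse agonists were sought by their lowering of basal cAMP reporter luciferase output in HEK293 cells stably carrying constitutively active human GLP-1R, after 24 h compound treatment.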
TRHR enhancer = allosterically enhances the human TRH receptor | 360,000 compounds, 0.66% hits | P34981 | enhancement, % at 2 µM | AID 493056 | TRHR cells, fluo-8 calcium fluorescence, EC20 TRH enhancement; in the data active = enhancement above about 30%
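TRHR-expressing cells loaded with fluo-8 calcium dye were read kinetically (ex 480/em 530) during compound addition, then stimulated with an EC20 of TRH (10 nM final). Enhancement of the Gq-mediated intracellular calcium response was scored.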
TRHR ag = agonists of human TRH receptor. TRHR cells, calcium flux fluo-8, FDSS agonist mode. activation, % at 2 µM. 360,000 compounds, 0.18% hits; in the data active = activation above about 30%
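TRHR-expressing cells, plated overnight in medium with 10% serum, were loaded with fluo-8 calcium dye at room temperature. After a 10 s baseline, library compound was pin-added and calcium release was recorded kinetically (ex 480/em 530) as agonist response.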
Large screens that a line does not name were inactive; ! = a repeat was not active. Hits are enriched below; roughly 2.4% of the tested compounds scored in any of these assays. Unless noted, calls follow the shape of the dose curve; as a rule, active = well fitted curve in the direction sought with a large enough effect; inconclusive = small, poorly fitted or top-dose-only effect, or another doubt; inactive = no such curve, though single readings can be large; an effect the other way counts as inactive or inconclusive.

COc1ccc(S(=O)(=O)N2CCCCCC2)cc1C(=O)N(C)CC(=O)Nc1ccccc1C(F)(F)F	none
CCCn1c(SCC(=O)Nc2ccccc2OC)nnc1-c1ccco1	GLP1R cytotox inconclusive, GLP1R inv ag inconclusive
C[C@@H]1CN([C@@H](C)CO)C(=O)CCCn2nncc2CO[C@@H]1CN(C)C(=O)Nc1ccc(N2CCCCC2)cc1	none (no result: TRHR enhancer, TRHR ag)
COc1ccc(NC(=O)C2C(c3ccccc3)C2(Cl)Cl)cc1 (configuration not stated)	GLP1R inv ag 10µM
CC(C(=O)NCc1ccc(Cl)cc1)n1ccc2cc(S(=O)(=O)N3CCCCCC3)ccc21 (configuration not stated)	GLP1R inv ag inconclusive (no result: GLP-1R agonist)
O=C(CSc1nnc(Cc2cccs2)n1-c1ccccc1)NC1CCCCC1	GLP1R inv ag 1.41µM
CCc1ccc2oc(C(=O)N(Cc3cccc(Cl)c3)Cc3ccco3)c(C)c2c1	GLP1R inv ag 8.9µM (no result: GLP-1R agonist)
COc1cccc(CN(C)CC(=O)Nc2cc(S(=O)(=O)N3CCCC3)ccc2Cl)c1OC	GLP1R inv ag 7.94µM
CCOC(=O)c1ccc(NC(=S)N2CCCC2c2ccc(OC)c(OC)c2)cc1 (configuration not stated)	none
COc1cccc(C2NC(=S)NC3=C2CCc2ccccc23)c1 (configuration not stated)	GLP1R cytotox 4µM, GLP1R inv ag inconclusive
COc1ccc(C)cc1Nc1ncnc2c1c(-c1ccccc1)cn2-c1ccc(C)cc1	none (no result: GLP-1R agonist)
CCn1c(SCC(=O)N2CCCc3ccccc32)nnc1-c1c[nH]c2ccccc12	GLP1R inv ag 2.5µM
O=C(C1=C(O)C(=O)N(CCc2ccccc2)C1c1ccncc1)c1cc2ccccc2o1 (configuration not stated)	none
CCOc1ccc(NC(=O)CN(C)C(=O)c2ccc(COc3ccccc3)cc2)cc1OCC	GLP1R inv ag inconclusive
Cc1ccc(-c2nnn(CC(=O)N(CCCO)C(C(=O)NC3CCCC3)c3ccc(Cl)cc3)n2)o1 (configuration not stated)	GLP1R inv ag inconclusive
CCCSc1nc(O)c(C2OC(=O)c3c2ccc(OC)c3OC)c(=O)n1-c1ccccc1 (configuration not stated)	GLP1R inv ag inconclusive
CCOC(=O)CNC(c1ccccc1)c1cc(Br)ccc1NC(=O)c1cccc(Cl)c1 (configuration not stated)	GLP1R inv ag 8.91µM (no result: GLP-1R agonist)
Cc1nn(CC(C)C)c(Cl)c1C(=O)N(c1ccc(Cl)cc1F)S(C)(=O)=O	GLP1R inv ag 8.9µM
COc1cc(NC(=O)c2cnc(N)s2)cc(C(=O)Nc2cccc(C(F)(F)F)c2)c1	GLP1R inv ag 13µM
O=C1Nc2ccccc2/C1=C/c1ccc([N+](=O)[O-])cc1	none
CCN(CC)CCCN(Cc1cc2cc(OC)ccc2[nH]c1=O)C(=O)Nc1ccc(F)cc1	GLP1R inv ag 4.47µM
Cc1ccc(OCC(=O)Nc2ccccc2-c2ccccc2NC(=O)COc2ccc(C)cc2)cc1	none
CC(C)(C)c1csc(NC(=O)c2ccncc2)n1	none
CCOc1ccccc1N1CCN(c2nc3ccccc3nc2C(C#N)C(=O)OC(C)C)CC1 (configuration not stated)	GLP1R inv ag 5.01µM
Cc1ccc(SC[C@H](C)CN2CC[C@H](C)CCC2=O)cc1	GLP1R inv ag inconclusive
C[C@H](CO)N1C[C@H](C)[C@H](CN(C)Cc2ccccc2)Oc2ccc(NC(=O)Nc3ccc(F)cc3)cc2C1=O	GLP1R inv ag 11µM (no result: TRHR enhancer, TRHR ag)
Cc1ccccc1OCc1nc2ccccc2n1C	none
COc1ccc(CCn2c(SCCN3CCCCC3)nc3ccccc3c2=O)cc1OC	GLP1R inv ag inconclusive
CCCN(CCC)Cc1c(C(=O)N/N=C/C(C)=C\c2ccco2)nnn1-c1nonc1N	GLP1R inv ag 3.5µM
CCN(c1ccccc1)S(=O)(=O)c1ccc(C(=O)N(CCCN(C)C)c2nc3cc4c(cc3s2)OCO4)cc1	GLP1R cytotox inconclusive, GLP1R inv ag 3.55µM
Cc1cccc(CN2CCN([C@@H]3CS(=O)(=O)N[C@H]3COCc3ccccc3)CC2)c1	none (no result: TRHR enhancer, TRHR ag)
COc1cc(/C=C/C(=O)CC(=O)/C=C/c2ccc(O)c(OC)c2)ccc1O	GLP1R cytotox inconclusive, TRHR ag 107
Cc1noc(/C=C/Nc2ccc(F)cc2F)c1[N+](=O)[O-]	none
CN(Cc1ccccc1)C(=O)C1CCN(Cc2cc3ccccc3n2Cc2ccccc2)CC1	GLP1R inv ag 10µM (no result: GLP-1R agonist)
CCc1nn(CC(=O)N2CCN(CC)CC2)c(=O)c2cc3sccc3n12	none
COc1ccc2c(c1)c1nc3ccccc3nc1n2CCn1c(=O)oc2ccccc21	PTHR1 agonist 0.398µM
c1cc2cc(-c3c(-c4ccc5c(c4)OCO5)noc3-c3ccsc3)ccc2[nH]1	GLP1R inv ag inconclusive
CCN(CC)CCCNC(=O)CCC(=O)NNc1nc2ccccc2c2nc(C)nn12	GLP1R cytotox 7.94µM!
CC(=O)NCCC(=O)N1CCc2c([nH]c3ccccc23)C1c1cccc(C)c1 (configuration not stated)	GLP1R inv ag inconclusive
CCCCNc1c(N2CCN(C(=O)OCC)CC2)c(=O)c1=O	none
Cc1csc(NC(=S)NC(=O)c2ccccc2)n1	GLP1R cytotox inconclusive, GLP1R inv ag 3.5µM
CCN(CC)c1ccc2cc(-c3nc(-c4ccccc4F)no3)c(=O)oc2c1	TRHR ag 65 (no result: GLP-1R agonist)
S=C(Nc1ccc(Cl)c(Cl)c1)NC1CCN(Cc2ccccc2)CC1	GLP1R cytotox inconclusive, GLP1R inv ag 3.2µM
Cc1ccccc1[C@@]1(C)ON(c2ccccc2C(F)(F)F)C1=O	GLP1R inv ag 11µM
CNC(=O)c1cc(S(=O)(=O)N2CC(C)OC(C)C2)ccc1N1CCCCC1 (configuration not stated)	TRHR enhancer 41
COc1cc(-c2noc(-c3cc4cccc(C)c4oc3=O)n2)cc(OC)c1OC	none (no result: GLP-1R agonist)
CC1CCCCN1C(=O)C1CCN(c2nc(-c3ccccc3)nc3c2CCC3)CC1 (configuration not stated)	GLP1R cytotox inconclusive, PTHR1 agonist inconclusive, GLP1R inv ag 8.9µM, TRHR enhancer 39
O=C(NNc1ccc([N+](=O)[O-])cc1)c1ccco1	GLP1R cytotox inconclusive, GLP1R inv ag inconclusive
O=C(Cn1ncc(Cl)c(Cl)c1=O)c1ccc(Cl)cc1	GLP1R cytotox 10µM
COc1ccc(-n2c3c(c(=O)[nH]c2=O)C(NS(=O)(=O)c2ccc(Cl)cc2)(C(F)(F)F)C(=O)N3)cc1 (configuration not stated)	none
O=C(CCS(=O)(=O)c1ccccc1)N(CCCN1CCOCC1)c1nc2c(F)cccc2s1	GLP1R cytotox 10µM, GLP1R inv ag inconclusive
CC(C)c1ccccc1-n1c(SCC(=O)c2ccc3c(c2)NC(=O)CO3)nc2ccccc2c1=O	GLP1R inv ag 10µM

Screens (PubChem BioAssay)
